Screening data from PubChem BioAssay.
Compounds with a hit are over-represented: about 21% of the library has one in this group of screens.
TDP1 cell noCPT: qHTS for Inhibitors of human tyrosyl-DNA phosphodiesterase 1 (TDP1): qHTS in cells in absence of CPT; Potency, µM (series often up to 46.2 µM), for inactives: top-dose activity change, negative = growth inhibition, most hits filed as inhibitors; DT40 Tdp1-/- hTDP1 cells, no CPT, ATP luminescence, 48 h; AID 686978, 2013; hit rate 15% among 420,000; further: potency means the concentration at half of the fitted maximal effect; nearly all actives have a fitted effect of over 55% in size
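A cellular qHTS used chicken DT40 cells lacking endogenous Tdp1 but carrying stably transfected human TDP1. Compounds were applied without camptothecin, and cell growth kinetics were judged by ATP-dependent luminescence after ≥48 hr.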
ELG1 DNA repair: inhibitors of ELG1-dependent DNA repair in HEK293T cells; hit rate 2.3% among 330,000; Potency, µM (doses to about 46.1 µM), for the others: at the highest dose activity change, negative = inhibition, hits mostly inhibitors; HEK293T ELG1-luciferase reporter, luminescence, 16 h; DNA damage induced by 5-fluorouridine; further: potency means the concentration at half of the fitted maximal effect; nearly all actives have a fitted effect of over 55% in size
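HEK293T cells expressing luciferase-tagged ELG1 (2,000/well) received 5-Fluorouridine plus compound or DMSO for 16 hr at 37 °C. Luciferase was read by ONE-Glo luminescence after 30 min at room temperature.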
Gal4-VP16 FLuc: inhibits Gal4-VP16 luciferase reporter, ROR gamma counter-screen; Drosophila S2 Gal4-VP16 UAS-luciferase, luminescence, 20 h; Potency, µM (doses to about 53.6 µM), inactives show at the top dose activity, negative = inhibition, most hits filed as inhibitors; AID 2546; hit rate 3.5% among 310,000;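 further: Gal4-VP16 expression switched on by copper sulfate through the metallothionein promoter; potency means the concentration at half of the fitted maximal effect; nearly all actives have a fitted effect of over 50% in size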
TDP1 cell CPT: growth inhibition of DT40 Tdp1-/-;hTDP1 cells with camptothecin (screen for TDP1 inhibitors); hit rate 12% among 420,000; Potency, µM (series often up to 46.2 µM), without a hit: top-dose activity change, negative = growth inhibition, most hits filed as inhibitors; AID 686979; chicken DT40 Tdp1-/-;hTDP1 cells + 20 nM CPT, ATP luminescence, 48 h; further: potency means the concentration at half of the fitted maximal effect; nearly all actives have a fitted effect of over 55% in size
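Cell growth measured by CellTiter-Glo luminescence after a minimum 48 h, 37 C compound exposure with 20 nM CPT in Tdp1-knockout DT40 cells stably expressing hTDP1, seeded 400/well; qHTS titration format.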
RORgamma inh: blocks mouse ROR gamma transcriptional activity; P51450; Drosophila S2 Gal4-RORgamma UAS-luciferase reporter, 20 h; Potency, µM (top dose mostly 53.6 µM), inactives show at the highest dose activity change, negative = inhibition, most hits filed as inhibitors; hit rate 5.4% among 310,000; AID 2551; further: potency means the concentration at half of the fitted maximal effect; nearly all actives have a fitted effect of over 60% in size
Target sequence (P51450 whole entry, looked up, the tested form may be a part): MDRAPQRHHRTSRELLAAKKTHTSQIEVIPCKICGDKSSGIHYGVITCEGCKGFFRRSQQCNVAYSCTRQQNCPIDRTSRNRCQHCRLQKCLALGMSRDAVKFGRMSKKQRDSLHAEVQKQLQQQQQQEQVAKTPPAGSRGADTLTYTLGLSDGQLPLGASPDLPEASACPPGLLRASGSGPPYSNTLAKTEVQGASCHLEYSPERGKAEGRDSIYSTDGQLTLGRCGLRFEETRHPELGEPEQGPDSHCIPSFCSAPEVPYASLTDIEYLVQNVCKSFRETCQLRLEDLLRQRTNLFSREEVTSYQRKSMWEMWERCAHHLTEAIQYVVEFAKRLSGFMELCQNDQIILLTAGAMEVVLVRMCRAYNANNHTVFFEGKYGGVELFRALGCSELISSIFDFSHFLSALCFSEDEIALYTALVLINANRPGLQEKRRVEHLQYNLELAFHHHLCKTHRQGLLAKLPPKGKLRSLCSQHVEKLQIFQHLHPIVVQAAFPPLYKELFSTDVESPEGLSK
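Drosophila Schneider cells stably carrying a metallothionein-driven Gal4 DBD–ROR gamma fusion and a UAS-Photinus luciferase reporter were exposed to compound for 1 hr, then induced with copper sulfate (700 uM final) for 20 hr at ambient temperature before luminescence reading.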
IL1B secr inh: blocks inflammasome-driven IL-1 beta release. THP-1 LPS/ATP IL-1B secretion, AlphaLISA, 16 h; active compounds read low. hit rate 4.7% among 360,000. activity change, % at 57.5 µM. AID 743279; in the data active means activity change below about -50%; inconclusive means mostly about -30% to -49%
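THP-1 cells pretreated 1 hr with compounds (up to 57.5 uM final), then stimulated with LPS (250 ng/mL final) plus ATP (1.25 mM final); secreted IL-1B measured by AlphaLISA after 16 hr, decreased signal indicating inhibition.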
* marks the source's active call; other numbers are inactive results; ? = inconclusive; . = not tested or not shown; [ ] = dose if it differs, or a comment. Unless noted, the call rests on the fitted dose curve; in most records, active means well fitted curve in the direction sought with a large enough effect; inconclusive means small, poorly fitted or top-dose-only effect, or another doubt; inactive means no such curve, though single readings can be large; an effect the other way counts as inactive or inconclusive. On the % scale 0 is the no-effect control and ±100 the full control effect.

SMILES | TDP1 cell noCPT | ELG1 DNA repair | Gal4-VP16 FLuc | TDP1 cell CPT | RORgamma inh | IL1B secr inh
CS(=O)(=O)c1ccc(C(=O)Nc2ccc(-c3nc4ccccc4[nH]3)cc2)cc1 | ? | ? | -8.0% | ? | -34.8% | 6.4
COc1ccc(N(CC(=O)Nc2ccccc2C(=O)N2CCCC2)S(C)(=O)=O)cc1 | 5.2% | -2.4% | -13.9% | 18.6% | 1.1% | -10.0
COc1ccc(NC(=O)CN(c2ccc(OC)cc2)S(=O)(=O)c2ccc(OC)c(OC)c2)cc1 | ? | -1.9% | -8.2% | -26.7% | 10.9% | 13.2
N#CCCN(NC(=O)OCc1ccccc1)C(=O)OCc1ccccc1 | -20.6% | . | . | -21.7% | . | 0.0
CCOC(=O)c1[nH]c(C)c(C(=O)Nc2ccccc2F)c1C | 2.59µM* | ? | -0.4% | 2.31µM* | -4.4% | 0.0
CC1CCCC(NC(=O)C2CCN(S(=O)(=O)N3CCCCC3)CC2)C1C (stereo not given) | -28.8% | -20.1% | -1.5% | ? | 11.3% | 1.6
O=C(/C=C/c1cn(-c2ccccc2)nc1-c1cccnc1)N1CCCCC1 | 18.4µM* | -27.9% | 10.8% | ? | 21.0% | -19.9
Cc1ccc(C(=O)NCC(=O)OCC(=O)N(CC(C)C)c2c(N)n(Cc3ccccc3)c(=O)[nH]c2=O)s1 | -5.9% | . | . | 12.1% | . | 7.6
Cc1ccc(-c2cc(-c3ccc4c(c3)NC(=O)CO4)nc3c2COc2ccccc2-3)cc1 | 4.11µM* | . | . | 5.17µM* | . | .
C=C(C)Cn1c(C)cc(C)c(S(=O)(=O)c2ccc(C)cc2)c1=O | ? | 5.8% | 3.8%[10 µM] | ? | 8.8% | 12.6
NC(c1ccccc1)c1csc(Nc2ccc(C(=O)NCCO)cc2)n1 (stereo not given) | ? | . | . | ? | . | 18.3
C[C@H]1CN([C@@H](C)CO)S(=O)(=O)c2ccc(Br)cc2O[C@@H]1CN(C)S(=O)(=O)c1ccccc1 | ? | . | . | ? | . | -18.5
Cc1cc(O)cc2c1O[C@](C)(CCC[C@H](C)CCC[C@H](C)CCCC(C)C)CC2 | -18.1% | . | -7.3% | -9.5% | 18.6% | .
CCC1CCCCN1S(=O)(=O)c1ccccc1[N+](=O)[O-] (stereo not given) | 23.1µM* | 15.8% | 1.5% | 20.6µM* | 1.0% | 2.0
CC(=O)N(C(C)=O)N1C(=O)/C(=C/c2ccc(Cl)cc2)SC1=S | ? | -15.0% | -20.6% | ? | 8.2% | 0.0
COc1ccc(Nc2nc3nonc3nc2N2CCCCC2)cc1 | -17.0% | 20.6µM* | 4.2% | -2.1% | ? | -4.0
COCCNC(=O)C1(C)CCCN(C(=O)c2ccccc2C(F)(F)F)C1 (stereo not given) | 1.1% | . | . | -19.4% | . | 26.3
O=[N+]([O-])c1ccc(N2CCN(c3cccc(Cl)c3)CC2)nc1 | 2.6% | -5.4% | 15.6% | -24.4% | 34.7% | -14.9
CCCCCCc1cc2cc(C(=O)Nc3ccc(OC)cc3)c(=O)oc2cc1O | 5.8µM* | ? | -6.0% | 7.31µM* | 10.9% | 15.4
Cc1ccc(C(=O)c2oc3ccc(Cl)cc3c2NC(=O)CN2CCN(C)CC2)cc1 | 20.6µM* | -0.6% | ? | ? | ? | -56.9*
O=C(c1ccc2c(=O)n(Cc3ccccc3)c(=S)[nH]c2c1)N1CCCC1 | ? | -5.7% | ? | -22.3% | 11.2µM* | 36.2
CC(C)CN(C(=O)CSc1nc(N)cc(N)n1)C1CCS(=O)(=O)C1 (stereo not given) | -9.8% | ? | . | 23.5% | . | 15.4
Cn1c(CC(=O)NC(C)(C)CO)c(Sc2ccccc2)c2ccccc21 | 16.4µM* | 6.1% | -3.6% | 14.6µM* | 9.2% | 0.0
[O-][N+]1=c2ccc(Nc3ccccc3)cc2=NC12CCCCC2 | 4.11µM* | ? | 12.6µM* | 3.66µM* | 10µM* | -98.0*
CC(C)/C=C1\CC/C(=C\c2ccc(N(C)C)cc2)C1=O | ? | ? | ? | -28.3% | ? | ?
SMILES | TDP1 cell noCPT | ELG1 DNA repair | Gal4-VP16 FLuc | TDP1 cell CPT | RORgamma inh | IL1B secr inh
Cc1ccccc1OCC(=O)Nc1ccccc1-c1ccccc1 | 6.51µM* | ? | -28.4% | -16.5% | ? | 36.8
Cc1cccc(CC(=O)Nc2ccc3nc(N4CCC(C)CC4)cc(C)c3c2)c1 | 14.6µM* | . | . | 20.6µM* | . | .
Cc1cc(CC(C)C)n(-c2nc3ccccc3c(=O)n2OCc2ccccc2)n1 | ? | 4.4% | ? | ? | 1.58µM* | -12.2
COC(=O)c1ccccc1NC(=O)C1CCCC1 | -22.2% | 0.4% | -13.9% | -9.6% | -0.3% | 7.4
Cc1cc(Cl)ccc1-c1cc2nc(NCCCN(C)C)n(C)c(=O)c2s1 | 13µM* | . | . | 23.1µM* | . | -10.8
Cc1ccc(NC(=S)N=Nc2c(O)[nH]c3ccccc23)cc1 | 7.31µM* | -5.1% | 1.26µM* | 6.51µM* | 0.316µM* | 0.0
O=C1C2=CC[C@H]3C(=O)N(C4CCCCC4)C(=O)[C@@H]3[C@@H]2[C@H](O)[C@@H]2O[C@H]12 | . | . | ? | . | 2µM* | .
O=C(NC(=S)Nc1cccc(CO)c1)c1ccc(-c2ccccc2)cc1 | 13µM* | 9.9% | 2.82µM* | 23.1µM* | 1.58µM* | -10.1
Cc1ccc2c(CN3CCN(c4ccc(Cl)c(Cl)c4)CC3)cc(=O)oc2c1 | ? | . | . | ? | . | -10.2
COC(=O)C1=C(C)N(C)C(=O)NC1c1ccc(O)c(OC)c1 (stereo not given) | 0.0% | 24.9% | -16.4% | 0.0% | ? | 11.0
CN(c1ccc(C(=O)Nc2cccnc2)cc1)S(=O)(=O)c1ccccc1 | -25.8% | -25.3% | -14.5% | -1.1% | ? | 13.0
CCn1cc(C2=NOC(C(=O)Nc3cccc(C(C)=O)c3)C2)c(C)n1 (stereo not given) | ? | -4.2% | -22.4% | 16.4µM* | -5.0% | -2.3
COc1ccc(OCC(=O)NNC(=S)NC(=O)C2CC2)cc1 | ? | 6.3% | 5.6% | 16.4µM* | -13.3% | 29.4
CCOC(=O)c1[nH]c(C)c(C(=O)Nc2ccc(F)cc2)c1C | 1.0% | ? | 15.4% | -11.2% | 19.1% | -5.3
Cc1ccc(S(=O)(=O)N[C@H]2COC(=O)C/C=C\[C@H](C)[C@@H](NS(=O)(=O)c3ccc(C)cc3)COC(=O)C/C=C\[C@@H]2C)cc1 | . | . | -6.4%[10 µM] | . | -3.3%[10 µM] | .
Cc1cc(C(=O)Nc2cccc(-c3nc(CNC(=O)c4ccccc4C(F)(F)F)c(C)o3)c2)c(C)o1 | 20.6µM* | . | . | ? | . | .
CC[C@@H](c1ccccc1)n1c(=O)n2n(c1=O)[C@H]1[C@H](O)[C@H]3O[C@@H]3/C(=N/OC[C@@H](O)COCc3ccco3)[C@@H]1CC2 | . | . | -2.5%[10 µM] | . | -0.9%[10 µM] | .
Cc1cccc(CNC(=O)c2cnn(-c3nccc(-c4cccs4)n3)c2C(C)C)n1 | ? | . | . | -4.4%[9.04 µM] | . | .
COc1ccc2c(C)c(Cc3ccccc3)c(=O)oc2c1OC | ? | ? | -6.6% | ? | 26.0% | -15.2
CC(Sc1nnnn1C)C(=O)NC1CCCC1 (stereo not given) | 10.3% | 12.0% | . | 16.8% | . | -2.1
COc1ncnc2c1ncn2CCCN[C@H](C)c1cccc2ccccc12 | 1.3% | . | . | 0.8% | . | -9.7
Cc1cc(/C=C(/C#N)C(=O)Nc2ccccc2)c(C)n1-c1cccnc1 | ? | ? | -3.4% | ? | 18.3% | -59.5*
